Source: PubChem BioAssay (National Center for Advancing Translational Sciences (NCATS))
In the library only some 2.4% were active in any assay of this set; here they are far more common.
D2 PAM-1 – D2 dopamine receptor (human) potentiation. HEK293 T-REx D2, calcium flux, EC20 dopamine potentiation. potentiation, % at 10 µM. 340,000 tested, 0.34% active. AID 485347;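 active means potentiation over 3 SD above the plate norm, cut at about 30% in these data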; further: 0% is about no effect
Target sequence (P14416 whole entry, looked up): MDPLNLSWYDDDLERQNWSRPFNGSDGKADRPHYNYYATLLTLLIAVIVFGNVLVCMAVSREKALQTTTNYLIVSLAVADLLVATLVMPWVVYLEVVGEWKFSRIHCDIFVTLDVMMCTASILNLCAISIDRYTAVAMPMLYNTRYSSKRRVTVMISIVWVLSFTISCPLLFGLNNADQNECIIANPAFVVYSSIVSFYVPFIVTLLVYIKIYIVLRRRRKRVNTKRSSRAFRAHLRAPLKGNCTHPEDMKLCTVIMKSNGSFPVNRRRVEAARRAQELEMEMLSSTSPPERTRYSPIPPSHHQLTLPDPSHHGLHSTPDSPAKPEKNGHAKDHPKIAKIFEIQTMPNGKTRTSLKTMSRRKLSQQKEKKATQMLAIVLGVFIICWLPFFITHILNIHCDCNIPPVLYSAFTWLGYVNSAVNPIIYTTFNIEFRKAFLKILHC
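Primary screen. Calcium kinetics in induced HEK293 T-REx D2 cells: compound pre-addition 180 s, EC20 dopamine, 180 s more.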
D2 antagonist – antagonizes the human D2 dopamine receptor | HEK293 TREx D2 cells, calcium flux, dopamine EC80 | inhibition, % at 10 µM | 340,000 tested, 2% active | AID 485344; in the data active means inhibition above about 30%; inactive means below that, where a call was filed; further: 0% is about no effect
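Tetracycline-induced HEK293 T-REx cells expressing D2 force-coupled to calcium signalling were dye-loaded, exposed to compound for 180 s, then challenged with an EC80 of dopamine; calcium flux was followed kinetically for a further 180 s.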
D2 ag-1 – D2 dopamine receptor (human) agonism; HEK293 T-REx D2 cells, calcium flux agonist mode; P14416; 340,000 tested, 0.53% active; activation, % at 2 µM;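 active means activation over 3 SD above normal in the single-dose calcium agonist read, cut at about 30% in these data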; further: 0% is about no effect
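Tetracycline-induced HEK293 T-REx cells with force-coupled D2 receptor, plated overnight at 30 C, loaded with no-wash calcium dye. After a 10 s baseline, compound was pin-added and calcium flux read kinetically for 180 s; calcium rises flagged agonists.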
B2AR arrestin – beta2AR (human) beta-arrestin recruitment activity; P07550; beta-arrestin recruitment to beta2AR, cell-based reporter; Potency, µM (top dose mostly 46.1 µM), without a hit: at the top dose activation, usual class: activators; 330,000 tested, 0.02% active;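 further: potency means the concentration at half of the fitted maximal effect; 0% = DMSO controls and full agonism = EC100 isoproterenol or metaproterenol; nearly all actives have a fitted effect of over 65% in size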
D2 PAM-2 – human D2 receptor positive allosteric modulation. DiscoveRx D2 beta-arrestin cells, luminescence, 90 min; 100% = 57 uM dopamine signal. potentiation, % (no concentration beside the values). 360,000 tested, 0.23% active. AID 624464; in the data active means potentiation above about 50%; inconclusive means mostly about 30% to 49%
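D2 cells co-treated with compound plus 50 nM dopamine (EC20) for 90 min at 37 deg C to detect potentiation. Beta-arrestin recruitment was read as enzyme-fragment luminescence after 1 h at ambient temperature. Full response was set by 57 uM dopamine.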
D2 ag-2 – activates the human D2 dopamine receptor; DiscoveRx PathHunter D2 beta-arrestin, luminescence, 90 min; 100% = 57 uM dopamine signal; activation, % (test concentration not listed); 360,000 tested, 0.084% active; AID 624465; in the data active means activation above about 40%; inconclusive means between about 15% and that limit
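DiscoveRx PathHunter D2 beta-arrestin cells (2,100/well) attached overnight, then compound-stimulated 90 min at 37 C in HBSS/10 mM HEPES/0.1% Tween-20 buffer; beta-galactosidase complementation read by luminescence after 1 h at ambient temperature. Dopamine 57 uM final (EC100) as control.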
D3 ag – D3 receptor agonism confirmed, beta-arrestin readout; shares compounds with D2 ag-1; DiscoveRx D3 beta-arrestin cells, luminescence, 90 min; Potency, µM (top dose mostly 76.9 µM), without a hit: top-dose activation, actives largely listed as activators; 2,300 tested, 4% active; AID 720506;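 further: potency means the concentration at half of the fitted maximal effect; 100% = dopamine control response; nearly all actives have a fitted effect of over 70% in size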
D2 ag-3 – D2 receptor agonism, beta-arrestin counterscreen | shares compounds with D2 ag-1 | DiscoveRx PathHunter D2 beta-arrestin, luminescence, 90 min; response scale: percent relative to full dopamine signal | Potency, µM (top dose mostly 76.9 µM), for the others: at the top dose activation, usual class: activators | 2,300 tested, 5.9% active | AID 720507; further: potency means the concentration at half of the fitted maximal effect; % of control where 0% means no effect; nearly all actives have a fitted effect of over 70% in size
* marks the source's active call; other numbers are inactive results; ? = inconclusive; . = not tested or not shown; ! = repeats disagree. Unless noted, the call rests on the fitted dose curve; in most records, active means well fitted activation curve with a large enough effect; inconclusive means small, poorly fitted or top-dose-only effect; inactive means flat fitted curve, though single readings scatter.

SMILES	D2 PAM-1	D2 antagonist	D2 ag-1	B2AR arrestin	D2 PAM-2	D2 ag-2	D3 ag	D2 ag-3
COc1ccc(CCNCc2cc(OC)cc(OC)c2)cc1	.	.	.	.	-18	-3	.	.
CC(=O)OC1(c2ccccc2)CCN(C2CCCCC2)CC1C (configuration not stated)	-20	53*	67*	-1%	-3	8	12%	18%
CSCCC(c1nnnn1-c1c(C)cccc1C)N1CCC2(CC1)C(=O)NCN2c1ccccc1 (configuration not stated)	.	.	.	.	-15	-3	.	.
CCOC(=O)C1(CCc2ccccc2)CCN(Cc2cccc3cnccc23)CC1	-7	-19	2	-1%	-10	0	.	.
COc1ccccc1N1CCN(Cc2ccc(Br)s2)CC1	-23	85*	61*	-1%	-4	1	-8%	8%
Oc1ccc(C(=C(Cl)Cl)c2ccc(O)cc2)cc1	-2	10	1	0%	.	.	.	.
CC[C@@H](CO)NC(=O)[C@@H]1C=C2c3cccc4c3c(cn4C)C[C@H]2N(C)C1	-18	47*	54*!	0%	-21	14	?	27%
O=C1NCN(c2ccccc2)C12CCN(C(CCc1ccccc1)c1nnnn1Cc1ccccc1)CC2 (configuration not stated)	.	.	.	.	-6	-5	.	.
O=C(NCc1cccnc1)Nc1ccc([N+](=O)[O-])cc1	-9	-6	-1	-1%	-9	-2	.	.
C=C[C@@H]1C2=CCOC(=O)C2=CO[C@H]1O[C@@H]1O[C@H](CO)[C@@H](O)[C@H](O)[C@H]1O	13	7	0	-2%	4	0	-7%	-1%
O=C(Nc1ccc2c(c1)OCO2)c1cccn(Cc2ccccc2)c1=O	17	.	.	.	.	.	.	.
COc1ccccc1N1CCN(Cc2c(F)cccc2Cl)CC1	-29	-20	4	-2%	-42	-1	.	.
CC[C@H](C)[C@@H]1NC(=O)CNC(=O)c2csc(n2)[C@H](C(C)(C)O)OC(=O)C(C)(C)[C@H](CCCC(C)(Cl)Cl)OC(=O)c2csc1n2	.	.	.	.	-6	-6	.	.
COc1c2c(cc3c1OCO3)CC[N+](C)=C2	-14	-9	23	0%	-4	-2	-8%	-6%
CN(C)CC(C(=O)Cc1ccccc1)c1ccccc1 (configuration not stated)	.	.	.	.	-24	-8	.	.
COC(=O)C1=C(c2ccc(-c3ccccc3)c(F)c2)C[C@@H]2CC[C@H]1N2C(=O)NC1Cc2ccccc2C1	-11	38*	1	0%	-16	-8	.	.
COC(=O)C1=C(c2ccc(F)cc2OCc2ccccc2)C[C@@H]2CC[C@H]1N2C(=O)NCc1ccccc1Br	-15	-6	0	-1%	-10	-12	-11%	-3%
COc1ccccc1N1CCN(Cc2ccc3c(c2)OCO3)CC1	.	.	.	.	-12	7	.	.
COc1ccccc1CN1CCCC(C(=O)c2ccccc2OC)C1 (configuration not stated)	-16	-7	0	0%	-25	2	.	.
CC(C)C[C@H]1C(=O)N2CCC[C@H]2[C@]2(O)O[C@](NC(=O)[C@@H]3C=C4c5cccc6[nH]cc(c56)C[C@H]4N(C)C3)(C(C)C)C(=O)N12	-20	72*	76*	-2%	?	106*	?	1µM*
COc1ccccc1N1CCN(Cc2ccccc2)CC1	-19	97*	31*	-2%	-67	2	-10%	-2%
